Data as given in the supplement of paper PMC10849652.
Of roughly 7,900 targets only a part is listed; those with a hit were picked by preference. About 0.6% of all pairs of compound and target were hits.

Assays:
Assay in all cases: log2 fold change, soluble protein after heating vs DMSO (PISA); higher = thermal stabilisation; K562 cells, 10 uM, 30 min; active = over 0.2 and 3.5 SD of the protein, either way, in both replicates (recomputed)
[1] = compound: C1COCCN1CCN2C3=CC=CC=C3N=C2NC(=O)C4=CC(=CC=C4)[N+](=O)[O-] [IRAK-1-4 Inhibitor I]
Summary of the method: (§1)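 Soluble protein was defined as the supernatant after 21,000xg for 90 min. It came from K562 cells at 2×10^6 cells/mL given 10 μM compound for 30 min, heated in aliquots for 3 min across 48°C-58°C, pooled, and extracted in PBS with 0.5% NP-40 at 4°C, and was quantified by TMTpro 16plex LC-MS/MS with equalised channel sums. Thermal stability against control samples, from duplicates, is reported as log2 fold change.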

[2] = compound: C=CC(=O)N1CCC[C@@H](n2nc(-c3ccc(Oc4ccccc4)cc3)c3c(N)ncnc32)C1 [ibrutinib]
Summary of the method: as §1

[3] = compound: CC(=O)c1cnc2ccc(-c3cc(Cl)c(O)c(Cl)c3)nc2c1N[C@H]1CC[C@H](CN(C)C)CC1
Summary of the method: as §1

[4] = compound: CC(C)(C)Cn1c(N)nc2ccc(-c3[nH]c(C(C)(C)C)nc3-c3ccc(F)cc3)nc21 [ralimetinib]
Summary of the method: as §1

[5] = compound: CC(C)(O)CC(=O)NCCn1ccc2ncnc(Nc3ccc(Oc4cccc(C(F)(F)F)c4)c(Cl)c3)c21
Summary of the method: as §1

[6] = compound: CC(C)C1=C2N=C(C=C(N2N=C1)NCC3=CC=CC=C3)NCCCCCCN
Summary of the method: as §1

[7] = compound: CC(C)C[C@@H](C=O)NC(=O)[C@H](CC(C)C)NC(=O)[C@H](CC(C)C)NC(=O)OCc1ccccc1
Summary of the method: as §1

[8] = compound: CC(C)N(C[C@H]1O[C@@H](n2cnc3c(N)ncnc32)[C@H](O)[C@@H]1O)[C@H]1C[C@@H](CCc2nc3cc(C(C)(C)C)ccc3[nH]2)C1 [pinometostat]
Summary of the method: as §1

[9] = compound: CC1=C(C(CC(=O)N1)C2=CC=C(C=C2)C(F)(F)F)C(=O)NC3=C(C=C4C(=C3)C=NN4)F
Summary of the method: as §1

[10] = compound: CC1=C(C2=C(C=C1)C(=O)C3=CC=CC=C3N2CCCN)C
Summary of the method: as §1

[11] = compound: CC1=C(C=C(C=C1)NC(=O)C2=CC(=CC=C2)C(C)(C)C#N)NC3=CC4=C(C=C3)N=CN(C4=O)C
Summary of the method: as §1

[12] = compound: CC1=C(C=C(C=C1)NC(=O)C2=CC(=CC=C2)N(C)C)NC(=O)C3=CC=C(C=C3)O
Summary of the method: as §1

[13] = compound: CC1=CC=C(C=C1)SC2=C3C=C(SC3=CN=C2)C(=O)N
Summary of the method: as §1

[14] = compound: CC1=NC(=CC=C1)C2=C(N=C(N2)C(C)(C)C)C3=CC4=NC=CN=C4C=C3
Summary of the method: as §1

[15] = compound: CCCCN(Cc1ccc(C(=O)NO)cc1)C(=O)Nc1ccccc1 [Nexturastat A]
Summary of the method: as §1

[16] = compound: CCCS(=O)(=O)Nc1ccc(F)c(C(=O)c2c[nH]c3ncc(-c4ccc(Cl)cc4)cc23)c1F [vemurafenib]
Summary of the method: as §1

[17] = compound: CCCS(=O)(=O)Nc1ccc(F)c(C(=O)c2c[nH]c3ncc(Cl)cc23)c1F
Summary of the method: as §1

[18] = compound: CCCc1cc(C)[nH]c(=O)c1CNC(=O)c1cc(-c2ccnc(N3CCN(C)CC3)c2)cc2c1cnn2C(C)C
Summary of the method: as §1

[19] = compound: CCN(CC)Cc1ccc2cc(COC(=O)Nc3ccc(C(=O)NO)cc3)ccc2c1 [givinostat]
Summary of the method: as §1

[20] = compound: CCN(CCCOc1ccc2c(Nc3cc(CC(=O)Nc4cccc(F)c4)[nH]n3)ncnc2c1)CCOP(=O)(O)O [barasertib]
Summary of the method: as §1

Measured: log2 fold change

NFE2 (UniProt Q16621)
Chain of UniProt Q16621 (Q16621 whole entry, looked up): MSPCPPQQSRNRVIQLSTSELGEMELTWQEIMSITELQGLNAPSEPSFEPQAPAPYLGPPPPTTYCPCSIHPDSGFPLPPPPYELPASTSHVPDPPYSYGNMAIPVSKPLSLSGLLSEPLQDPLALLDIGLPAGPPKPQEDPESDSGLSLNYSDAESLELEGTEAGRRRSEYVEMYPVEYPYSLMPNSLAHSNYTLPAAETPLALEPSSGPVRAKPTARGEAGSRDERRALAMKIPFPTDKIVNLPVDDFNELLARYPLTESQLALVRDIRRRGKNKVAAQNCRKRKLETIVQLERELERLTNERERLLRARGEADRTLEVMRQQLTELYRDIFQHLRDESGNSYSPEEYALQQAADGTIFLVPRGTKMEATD
inactive: [1] 0.053 | [2] -0.039 | [3] 0.016 | [4] -0.06 | [5] 0.01 | [6] -0.119 | [7] 0.184 | [8] -0.001 | [9] 0.037 | [11] -0.09 | [12] 0.064 | [13] 0.017 | [14] 0.034 | [15] 0.044 | [16] -0.087 | [17] 0.043 | [18] -0.009 | [19] 0.087 | [20] -0.003
active: [10] -0.285

MUL1 (UniProt Q969V5)
Chain of UniProt Q969V5 (Q969V5 whole entry, looked up): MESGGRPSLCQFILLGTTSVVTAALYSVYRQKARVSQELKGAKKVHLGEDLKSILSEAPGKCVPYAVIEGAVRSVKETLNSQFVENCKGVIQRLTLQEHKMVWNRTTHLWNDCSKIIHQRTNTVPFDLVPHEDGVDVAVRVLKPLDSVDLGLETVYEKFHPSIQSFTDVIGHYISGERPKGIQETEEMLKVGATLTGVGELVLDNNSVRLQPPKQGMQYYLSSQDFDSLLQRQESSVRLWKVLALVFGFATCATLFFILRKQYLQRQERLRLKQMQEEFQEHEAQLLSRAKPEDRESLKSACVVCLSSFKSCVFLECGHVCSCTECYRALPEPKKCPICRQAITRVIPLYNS
inactive: [1] 0.009 | [2] 0.009 | [3] -0.113 | [4] -0.008 | [5] -0.068 | [6] -0.004 | [7] 0.027 | [8] 0.021 | [9] -0.016 | [10] -0.01 | [11] -0.061 | [12] -0.015 | [13] 0.01 | [14] -0.004 | [15] -0.022 | [16] -0.039 | [17] 0.024 | [18] 0.11 | [19] 0.005 | [20] 0.005

NUDT21 (UniProt O43809)
Chain of UniProt O43809 (O43809 whole entry, looked up): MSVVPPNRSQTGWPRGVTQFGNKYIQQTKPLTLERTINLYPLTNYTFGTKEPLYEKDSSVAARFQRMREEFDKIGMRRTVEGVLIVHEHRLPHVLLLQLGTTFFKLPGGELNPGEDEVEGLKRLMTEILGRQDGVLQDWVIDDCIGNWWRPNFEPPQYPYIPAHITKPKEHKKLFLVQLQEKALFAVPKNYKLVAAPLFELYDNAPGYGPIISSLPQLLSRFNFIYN
inactive: [1] -0.057 | [2] 0.014 | [4] -0.022 | [5] 0.077 | [6] 0.066 | [7] 0.034 | [8] -0.022 | [9] -0.005 | [11] 0.052 | [12] 0.077 | [13] -0.007 | [14] 0.019 | [15] 0 | [16] 0.02 | [17] -0.053 | [18] -0.013 | [19] -0.033 | [20] -0.023
active: [3] -0.33 | [10] 0.246

NMT2 (UniProt O60551)
Chain of UniProt O60551 (O60551 whole entry, looked up): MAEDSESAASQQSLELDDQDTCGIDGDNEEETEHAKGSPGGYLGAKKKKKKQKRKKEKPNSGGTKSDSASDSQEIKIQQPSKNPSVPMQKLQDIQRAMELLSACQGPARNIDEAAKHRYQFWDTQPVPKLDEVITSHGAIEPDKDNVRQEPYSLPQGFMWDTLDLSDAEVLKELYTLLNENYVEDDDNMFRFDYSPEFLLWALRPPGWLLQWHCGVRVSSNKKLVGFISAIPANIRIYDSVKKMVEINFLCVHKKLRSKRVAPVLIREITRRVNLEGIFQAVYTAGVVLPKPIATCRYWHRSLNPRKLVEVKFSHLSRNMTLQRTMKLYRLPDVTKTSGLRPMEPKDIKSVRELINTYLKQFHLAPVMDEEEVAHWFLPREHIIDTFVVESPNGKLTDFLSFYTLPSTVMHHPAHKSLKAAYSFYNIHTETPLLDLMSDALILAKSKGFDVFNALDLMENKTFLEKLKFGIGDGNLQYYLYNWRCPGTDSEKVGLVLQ
inactive: [1] 0.006 | [2] 0.064 | [3] -0.031 | [4] -0.017 | [5] -0.022 | [6] -0.125 | [7] -0.019 | [8] 0.053 | [9] 0.037 | [10] 0.01 | [11] 0.006 | [12] 0.018 | [13] 0.237 | [14] 0.024 | [15] -0.037 | [16] -0.034 | [17] 0.031 | [18] 0.02 | [19] -0.233 | [20] 0

NCL (UniProt P19338)
active: [10] -0.891
inactive: [1] -0.144 | [2] 0.034 | [3] 0.118 | [4] 0.166 | [5] 0.119 | [6] 0.07 | [7] 0.121 | [8] 0.4 | [9] 0.039 | [11] -0.017 | [12] -0.056 | [13] -0.077 | [14] -0.126 | [15] 0.275 | [16] -0.139 | [17] -0.036 | [18] 0.145 | [19] 0.085 | [20] -0.101

MT-ATP6 (UniProt P00846)
inactive: [1] 0 | [2] -0.68 | [3] -0.178 | [4] -0.178 | [5] -0.033 | [6] -0.06 | [7] -0.165 | [8] -0.162 | [9] -0.218 | [10] -0.072 | [11] -0.009 | [12] 0.041 | [13] 0.008 | [14] 0.026 | [15] -0.133 | [16] -0.159 | [17] -0.043 | [18] -0.014 | [19] -0.074 | [20] 0.567

OAT (UniProt P04181)
Chain of UniProt P04181 (P04181 whole entry, looked up): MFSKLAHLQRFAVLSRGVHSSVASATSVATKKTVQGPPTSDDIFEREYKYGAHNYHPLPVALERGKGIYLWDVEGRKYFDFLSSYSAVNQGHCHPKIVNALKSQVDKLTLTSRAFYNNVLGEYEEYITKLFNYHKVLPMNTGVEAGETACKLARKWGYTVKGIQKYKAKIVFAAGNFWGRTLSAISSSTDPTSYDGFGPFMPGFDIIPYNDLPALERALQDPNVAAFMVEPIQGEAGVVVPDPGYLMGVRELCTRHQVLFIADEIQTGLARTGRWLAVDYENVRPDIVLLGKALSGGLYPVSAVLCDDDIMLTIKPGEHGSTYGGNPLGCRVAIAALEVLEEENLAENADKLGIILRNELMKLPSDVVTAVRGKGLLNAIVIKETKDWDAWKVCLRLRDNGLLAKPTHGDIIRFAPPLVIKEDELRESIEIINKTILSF
active: [6] -0.245
inactive: [1] 0.044 | [2] -0.006 | [3] -0.044 | [4] -0.053 | [5] -0.113 | [7] 0.007 | [8] -0.027 | [9] -0.006 | [10] -0.007 | [11] 0.087 | [12] 0.014 | [13] 0.02 | [14] 0.042 | [15] -0.01 | [16] 0.011 | [17] -0.023 | [18] -0.011 | [19] 0.045 | [20] 0.061

MTOR (UniProt P42345)
inactive: [1] -0.029 | [2] -0.03 | [3] 0.183 | [4] 0.011 | [5] -0.084 | [7] -0.002 | [8] 0.046 | [9] -0.044 | [10] 0.014 | [11] -0.033 | [12] -0.05 | [13] 0.02 | [14] -0.006 | [15] 0.009 | [16] 0.024 | [17] 0.071 | [18] 0.008 | [19] 0.038 | [20] 0.059
active: [6] -0.288

NDUFB10 (UniProt O96000)
inactive: [1] 0.015 | [2] 0.009 | [3] -0.001 | [4] -0.057 | [5] -0.018 | [6] -0.11 | [7] 0.023 | [8] -0.018 | [9] 0 | [10] 0.009 | [11] -0.093 | [12] -0.008 | [13] 0.001 | [14] 0.05 | [15] -0.002 | [16] -0.019 | [17] 0 | [18] -0.126 | [19] -0.023 | [20] 0.02

MT-ND1 (UniProt P03886)
Chain of UniProt P03886 (P03886 whole entry, looked up): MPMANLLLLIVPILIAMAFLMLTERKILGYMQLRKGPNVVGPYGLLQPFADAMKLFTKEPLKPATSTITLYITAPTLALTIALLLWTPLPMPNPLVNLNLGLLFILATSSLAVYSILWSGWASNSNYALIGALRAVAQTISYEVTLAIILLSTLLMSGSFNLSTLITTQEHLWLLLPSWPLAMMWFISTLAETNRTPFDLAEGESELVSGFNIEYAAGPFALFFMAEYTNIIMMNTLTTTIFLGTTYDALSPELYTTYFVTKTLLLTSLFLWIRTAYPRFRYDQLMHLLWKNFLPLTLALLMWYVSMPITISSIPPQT
inactive: [1] 0.104 | [2] -0.009 | [3] -0.072 | [4] 0.071 | [5] -0.142 | [6] -0.142 | [7] -0.102 | [8] -0.092 | [9] -0.115 | [10] 0.119 | [11] -0.002 | [12] 0.028 | [13] -0.008 | [14] -0.034 | [15] 0.021 | [16] 0.168 | [17] 0.208 | [18] 0.019 | [19] 0.057 | [20] 0.127

MND1 (UniProt Q9BWT6)
Chain of UniProt Q9BWT6 (Q9BWT6 whole entry, looked up): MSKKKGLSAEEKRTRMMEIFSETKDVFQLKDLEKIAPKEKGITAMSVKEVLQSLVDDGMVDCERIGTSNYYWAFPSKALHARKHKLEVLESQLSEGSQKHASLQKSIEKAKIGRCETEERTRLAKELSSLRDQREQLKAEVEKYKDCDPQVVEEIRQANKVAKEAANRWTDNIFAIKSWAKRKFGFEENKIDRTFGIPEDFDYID
inactive: [1] -0.022 | [2] 0.069 | [3] -0.053 | [4] 0.052 | [5] 0.008 | [6] -0.182 | [7] 0.173 | [8] 0.076 | [9] 0.058 | [10] 0.043 | [11] 0.034 | [12] 0.021 | [13] 0 | [14] 0.025 | [15] -0.043 | [16] -0.016 | [17] -0.024 | [18] -0.091 | [19] 0.048 | [20] -0.032

NPC1 (UniProt O15118)
Chain of UniProt O15118 (O15118 whole entry, looked up): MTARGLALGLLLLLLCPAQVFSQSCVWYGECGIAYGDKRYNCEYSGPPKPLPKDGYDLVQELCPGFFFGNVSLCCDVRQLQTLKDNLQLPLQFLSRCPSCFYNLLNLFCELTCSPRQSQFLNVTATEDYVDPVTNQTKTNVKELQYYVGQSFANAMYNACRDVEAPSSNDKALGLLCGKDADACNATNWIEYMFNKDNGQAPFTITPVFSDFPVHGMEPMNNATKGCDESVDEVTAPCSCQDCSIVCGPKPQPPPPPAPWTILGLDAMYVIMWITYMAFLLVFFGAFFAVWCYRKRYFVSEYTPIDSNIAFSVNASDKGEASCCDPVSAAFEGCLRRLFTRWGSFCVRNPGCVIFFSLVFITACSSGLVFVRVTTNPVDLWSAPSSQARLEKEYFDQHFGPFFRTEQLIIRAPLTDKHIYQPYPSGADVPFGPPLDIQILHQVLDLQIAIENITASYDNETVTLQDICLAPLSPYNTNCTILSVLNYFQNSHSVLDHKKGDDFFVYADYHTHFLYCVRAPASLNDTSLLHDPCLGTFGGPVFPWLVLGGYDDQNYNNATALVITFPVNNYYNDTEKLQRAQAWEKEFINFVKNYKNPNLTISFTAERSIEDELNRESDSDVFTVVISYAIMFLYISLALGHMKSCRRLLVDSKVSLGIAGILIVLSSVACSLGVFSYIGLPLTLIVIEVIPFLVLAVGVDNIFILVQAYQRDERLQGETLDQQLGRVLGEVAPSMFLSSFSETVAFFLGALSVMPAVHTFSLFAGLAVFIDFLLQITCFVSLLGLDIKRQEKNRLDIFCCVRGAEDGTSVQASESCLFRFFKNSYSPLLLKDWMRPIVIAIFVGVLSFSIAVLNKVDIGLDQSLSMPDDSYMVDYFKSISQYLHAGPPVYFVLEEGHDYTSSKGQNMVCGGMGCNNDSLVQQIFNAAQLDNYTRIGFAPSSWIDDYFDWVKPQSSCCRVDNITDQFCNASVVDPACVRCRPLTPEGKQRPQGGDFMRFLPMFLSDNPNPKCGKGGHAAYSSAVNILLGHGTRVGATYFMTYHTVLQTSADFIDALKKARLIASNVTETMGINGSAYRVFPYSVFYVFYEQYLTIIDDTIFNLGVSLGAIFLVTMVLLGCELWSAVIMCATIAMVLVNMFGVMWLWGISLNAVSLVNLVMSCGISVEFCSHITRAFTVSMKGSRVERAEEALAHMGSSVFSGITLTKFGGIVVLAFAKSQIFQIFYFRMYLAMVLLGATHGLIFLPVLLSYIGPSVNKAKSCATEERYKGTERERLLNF
inactive: [1] 0.014 | [2] 0.03 | [3] 0.031 | [4] -0.041 | [5] 0.028 | [6] -0.184 | [7] 0.006 | [8] -0.055 | [9] 0.078 | [10] -0.147 | [11] -0.018 | [12] 0.01 | [13] 0.006 | [14] 0.066 | [15] -0.041 | [16] 0.007 | [17] -0.019 | [18] -0.028 | [19] -0.051 | [20] 0.02

NA, A0A096LPI6
inactive: [1] 0.065 | [2] 0.022 | [3] 0.046 | [4] -0.057 | [5] 0.008 | [6] 0.058 | [7] -0.016 | [8] -0.043 | [9] 0.018 | [10] 0.004 | [11] -0.018 | [12] 0.032 | [13] 0.051 | [14] 0.039 | [15] -0.093 | [16] 0.008 | [17] 0.052 | [18] -0.033 | [19] -0.055 | [20] -0.003

OSBPL8 (UniProt Q9BZF1)
Chain of UniProt Q9BZF1 (Q9BZF1 whole entry, looked up): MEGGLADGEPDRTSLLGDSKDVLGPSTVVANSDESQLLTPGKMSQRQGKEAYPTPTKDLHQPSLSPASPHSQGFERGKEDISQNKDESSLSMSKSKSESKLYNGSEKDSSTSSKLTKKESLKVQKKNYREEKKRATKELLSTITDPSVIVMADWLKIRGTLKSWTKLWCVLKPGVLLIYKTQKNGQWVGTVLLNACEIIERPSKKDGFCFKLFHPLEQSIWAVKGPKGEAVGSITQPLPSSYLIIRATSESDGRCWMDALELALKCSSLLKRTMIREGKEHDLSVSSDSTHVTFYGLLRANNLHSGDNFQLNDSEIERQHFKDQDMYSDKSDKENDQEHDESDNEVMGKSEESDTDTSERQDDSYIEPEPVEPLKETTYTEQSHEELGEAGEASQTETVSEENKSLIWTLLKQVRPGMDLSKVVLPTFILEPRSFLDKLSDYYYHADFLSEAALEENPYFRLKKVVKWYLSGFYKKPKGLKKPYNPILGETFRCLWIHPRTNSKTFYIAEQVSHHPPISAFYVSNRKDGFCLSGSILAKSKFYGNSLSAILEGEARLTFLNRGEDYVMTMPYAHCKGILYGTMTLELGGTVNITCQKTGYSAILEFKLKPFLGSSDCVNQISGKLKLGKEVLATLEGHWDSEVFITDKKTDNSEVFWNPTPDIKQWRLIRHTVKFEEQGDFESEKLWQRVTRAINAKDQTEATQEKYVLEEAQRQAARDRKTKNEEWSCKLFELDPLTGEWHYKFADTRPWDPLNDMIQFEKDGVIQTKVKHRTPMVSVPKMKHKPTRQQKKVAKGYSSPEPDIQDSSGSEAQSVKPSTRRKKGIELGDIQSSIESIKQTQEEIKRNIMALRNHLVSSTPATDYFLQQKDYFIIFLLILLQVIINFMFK
inactive: [1] -0.148 | [2] -0.042 | [3] -0.204 | [4] 0.199 | [5] -0.019 | [6] -0.378 | [7] 0.046 | [8] 0.201 | [9] -0.076 | [10] 0.045 | [11] 0.209 | [12] 0.011 | [13] 0.009 | [14] -0.027 | [15] 0.109 | [16] 0.074 | [17] 0.035 | [18] 0.309 | [19] -0.03 | [20] 0.094

MRPS27 isoform 2 (UniProt Q92552)
inactive: [1] -0.116 | [2] 0.019 | [3] -0.002 | [4] 0.069 | [5] -0.104 | [6] -0.161 | [7] -0.011 | [8] -0.022 | [9] -0.021 | [10] -0.06 | [11] 0.037 | [12] -0.022 | [13] 0.006 | [14] 0.039 | [15] 0.151 | [16] 0.064 | [17] 0.035 | [18] 0.051 | [19] 0.055 | [20] -0.016

MIS12 (UniProt Q9H081)
Chain of UniProt Q9H081 (Q9H081 whole entry, looked up): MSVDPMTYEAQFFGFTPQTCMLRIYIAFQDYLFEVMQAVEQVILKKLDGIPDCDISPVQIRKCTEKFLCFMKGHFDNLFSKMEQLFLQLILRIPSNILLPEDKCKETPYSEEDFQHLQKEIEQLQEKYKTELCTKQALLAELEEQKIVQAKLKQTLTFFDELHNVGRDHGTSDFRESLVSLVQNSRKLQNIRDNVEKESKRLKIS
inactive: [1] 0.024 | [2] 0.026 | [3] -0.025 | [4] -0.004 | [5] -0.151 | [6] -0.087 | [7] 0.06 | [8] 0.006 | [9] 0.019 | [10] -0.035 | [11] -0.008 | [12] -0.141 | [13] -0.004 | [14] 0.044 | [15] 0.056 | [16] 0.074 | [17] -0.002 | [18] 0.023 | [19] 0.102 | [20] 0.049
